These results are taken from PubChem BioAssay (EPA / NIEHS).

Holding throughout (conditions): mRNA level, 48 h; actives raise or lower the signal
Read-out in test [1]: Bcl-2 (BAD) gene, BAD (gene 572)
Description: LTEA_HepaRG_BAD: Life Technologies and Expression Analysis (LTEA) Assay for Bcl-2 (BAD) gene using HepaRG (AID 2283469). The method in brief:
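HepaRG, 48 h exposure, 8-pt half-log curve from 100 uM in 0.5% DMSO, duplicates. Readout: TaqMan qRT-PCR for BAD mRNA, housekeeping-normalised (ACTB/GAPDH/POLR2A); gain or loss fitted against DMSO baseline.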

Read-out in test [2]: Bcl-2 (BAX) gene, BAX (gene 581)
Description: LTEA_HepaRG_BAX: Life Technologies and Expression Analysis (LTEA) Assay for Bcl-2 (BAX) gene using HepaRG (AID 2283470). The procedure, abridged: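 qRT-PCR read-out of BAX mRNA, normalized to three housekeeping genes, after 48 h chemical exposure of human HepaRG cells in serum-free induction medium; eight-point half-log series, top 100 uM, 0.5% DMSO vehicle; bidirectional fit versus DMSO.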

Read-out in test [3]: adenosine kinase (ADK) gene, ADK (gene 132)
Description: LTEA_HepaRG_ADK: Life Technologies and Expression Analysis (LTEA) Assay for adenosine kinase (ADK) gene using HepaRG (AID 2283471). The method in brief: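 ADK expression quantified by qRT-PCR, normalised to three housekeeping genes, after 48 h exposure of HepaRG cells to eight concentrations (top 100 uM, half-log steps, duplicate, 0.5% DMSO). Up- or down-regulation fitted relative to vehicle.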

Read-out in test [4]: Alpha-fetoprotein (AFP) gene, AFP (gene 174)
Description: LTEA_HepaRG_AFP: Life Technologies and Expression Analysis (LTEA) Assay for Alpha-fetoprotein (AFP) gene using HepaRG (AID 2283472). The procedure, abridged:
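qRT-PCR (Fluidigm TaqMan) readout of AFP transcript, normalized to three housekeeping genes, fitted bidirectionally against 0.5% DMSO baseline. HepaRG cells received chemicals for 48 h in serum-free induction medium, top concentration 100 uM, half-log steps.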

Read-out in another test: BCL2L11 (gene 10018)
Description: LTEA_HepaRG_BCL2L11: Life Technologies and Expression Analysis (LTEA) Assay for Bcl-2 (BCL2L11) gene using HepaRG (AID 2283473). The procedure, abridged: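 BCL2L11 transcript levels are measured by Fluidigm qRT-PCR, normalized to three housekeeping genes. HepaRG cultures were plated 48 h, then treated 48 h with test chemical (top 100 uM, half-log, 0.5% DMSO vehicle); curves were fitted bidirectionally against DMSO.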

Read-out in test [5]: Apolipoprotein A-V (APOA5) gene, APOA5 (gene 116519)
Description: LTEA_HepaRG_APOA5: Life Technologies and Expression Analysis (LTEA) Assay for Apolipoprotein A-V (APOA5) gene using HepaRG (AID 2283474). The procedure, abridged:
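APOA5 transcript levels were quantified by qRT-PCR, normalized to three housekeeping genes, after 48 h chemical treatment of HepaRG cells (8 points, 100 uM maximum, half-log steps, 0.5% DMSO). Curves fitted in both directions against vehicle.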

Read-out in test [6]: Apoptosis regulator Bcl-2 (Homo sapiens) (UniProt P10415)
Description: LTEA_HepaRG_BCL2: Life Technologies and Expression Analysis (LTEA) Assay for Bcl-2 gene using HepaRG (AID 2283475). The method in brief: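 qRT-PCR read-out (Fluidigm TaqMan) of BCL2 transcript, normalised to three housekeeping genes, after 48 h chemical exposure of HepaRG cells; 8-point half-log series, top 100 uM, 0.5% DMSO vehicle. Gain or loss of signal fitted relative to DMSO baseline.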

Read-out in test [7]: Bcl-2 (BID) gene, BID (gene 637)
Description: LTEA_HepaRG_BID: Life Technologies and Expression Analysis (LTEA) Assay for Bcl-2 (BID) gene using HepaRG (AID 2283476). The procedure, abridged:
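HepaRG, 48 h exposure, 8-pt half-log series, top 100 uM, 0.5% DMSO vehicle, duplicates. Readout: BID mRNA by TaqMan qRT-PCR; housekeeping-normalized; bidirectional curve fit vs DMSO baseline.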

Read-out in another test: Caspase-3 (Homo sapiens) (UniProt P42574)
Description: LTEA_HepaRG_CASP3: Life Technologies and Expression Analysis (LTEA) Assay for cysteine-aspartic acid protease (CASP3) using HepaRG (AID 2283477). The procedure, abridged: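 Expression of CASP3 was quantified by TaqMan qRT-PCR against three housekeeping genes (ACTB, GAPDH, POLR2A), bidirectionally versus 0.5% DMSO. HepaRG cultures received compounds in duplicate, top 100 uM with half-log steps, for 48 h in serum-free induction medium.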

Read-out in test [8]: Cytochrome P450 (CYP24A1), CYP24A1 (gene 1591)
Description: LTEA_HepaRG_CYP24A1: Life Technologies and Expression Analysis (LTEA) Assay for Cytochrome P450 (CYP24A1) using HepaRG (AID 2283478). The method in brief:
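mRNA of CYP24A1 quantified by TaqMan qRT-PCR (ACTB/GAPDH/POLR2A normalization) after 48 h chemical exposure of HepaRG cells, top concentration 100 uM, half-log steps, 0.5% DMSO vehicle, duplicates. Curves fitted bidirectionally against DMSO baseline.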

Read-out in test [9]: Cytochrome P450 (CYP1A2), CYP1A2 (gene 1544)
Description: LTEA_HepaRG_CYP1A2: Life Technologies and Expression Analysis (LTEA) Assay for Cytochrome P450 (CYP1A2) using HepaRG (AID 2283479). The procedure, abridged: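 CYP1A2 transcript measured by TaqMan qRT-PCR against three housekeeping genes after 48-hour chemical exposure of HepaRG cells. Eight-point half-log series topping at 100 uM in 0.5% DMSO, duplicates; gain or loss fitted relative to vehicle.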

Read-out in test [10]: Cytochrome P450 (CYP2B6), CYP2B6 (gene 1555)
Description: LTEA_HepaRG_CYP2B6: Life Technologies and Expression Analysis (LTEA) Assay for Cytochrome P450 (CYP2B6) using HepaRG (AID 2283481). The procedure, abridged: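 CYP2B6 transcript level quantified by qRT-PCR against three housekeeping genes, fitted bidirectionally relative to DMSO. HepaRG cultures received chemicals for 48 h, 8-point half-log series from 100 uM in 0.5% DMSO, duplicate wells, serum-free induction medium.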

Read-out in test [11]: Cytochrome P450 2C19 (Homo sapiens) (UniProt P33261)
Description: LTEA_HepaRG_CYP2C19: Life Technologies and Expression Analysis (LTEA) Assay for CYP2C19 using HepaRG (AID 2283482). The procedure, abridged: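 CYP2C19 transcript levels by qRT-PCR, normalized to three housekeeping genes, in HepaRG cells after 48 h chemical exposure. Eight-point half-log series topping at 100 uM, 0.5% DMSO vehicle. Increases and decreases both fitted against DMSO.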

Read-out in a further test: CYP2C8 (gene 1558)
Description: LTEA_HepaRG_CYP2C8: Life Technologies and Expression Analysis (LTEA) Assay for CYP2C8 using HepaRG (AID 2283483). The method in brief: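 HepaRG (human liver line), 48 h chemical exposure, 8-pt half-log series from 100 uM, 0.5% DMSO vehicle. Readout: CYP2C8 transcript by qRT-PCR, housekeeping-normalized. Bidirectional fit vs DMSO baseline.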

Read-out in a further test: CYP2E1 (gene 1571)
Description: LTEA_HepaRG_CYP2E1: Life Technologies and Expression Analysis (LTEA) Assay for CYP2E1 using HepaRG (AID 2283485). The procedure, abridged: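 CYP2E1 transcript was measured by TaqMan qRT-PCR in human HepaRG cultures after 48 h chemical exposure (top 100 uM, half-log steps, 0.5% DMSO vehicle). Housekeeping-gene normalization; gain or loss fitted relative to DMSO baseline.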

Read-out in a further test: CYP4A11 (gene 1579)
Description: LTEA_HepaRG_CYP4A11: Life Technologies and Expression Analysis (LTEA) Assay for CYP4A11 using HepaRG (AID 2283486). The procedure, abridged: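 Readout is CYP4A11 transcript level by qRT-PCR, normalized to three housekeeping genes and fitted bidirectionally against 0.5% DMSO. Human HepaRG cells were treated 48 h, in duplicate, with an 8-point half-log series topping at 100 uM.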

Read-out in test [12]: Cytochrome P450 3A4 (Homo sapiens) (UniProt P08684)
Description: LTEA_HepaRG_CYP3A4: Life Technologies and Expression Analysis (LTEA) Assay for CYP3A4 using HepaRG (AID 2283487). The procedure, abridged: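 Differentiated HepaRG cells, plated 48 h, then dosed 48 h in serum-free induction medium with 0.5% DMSO, 8 half-log concentrations up to 100 uM, duplicate. CYP3A4 mRNA by qRT-PCR, normalized to ACTB/GAPDH/POLR2A; bidirectional fit versus DMSO.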

Read-out in test [13]: DNA damage-inducible transcript 3 (DDIT3), DDIT3 (gene 1649)
Description: LTEA_HepaRG_DDIT3: Life Technologies and Expression Analysis (LTEA) Assay for DNA damage-inducible transcript 3 (DDIT3) using HepaRG (AID 2283488). The procedure, abridged: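 qRT-PCR readout (Fluidigm TaqMan), housekeeping-normalized to ACTB, GAPDH, POLR2A. HepaRG cells, 48 h exposure, 8-point half-log series from 100 uM in 0.5% DMSO, duplicates. Gain or loss of signal fitted against DMSO baseline.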

Read-out in the next test: CYP2C9 (gene 1559)
Description: LTEA_HepaRG_CYP2C9: Life Technologies and Expression Analysis (LTEA) Assay for CYP2C9 using HepaRG (AID 2283484). The procedure, abridged: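 HepaRG, 48 h dosing, 8-pt half-log series, top 100 uM, 0.5% DMSO vehicle. Read-out: CYP2C9 transcript by TaqMan qRT-PCR, housekeeping-normalized (ACTB/GAPDH/POLR2A). Gain or loss fitted vs DMSO baseline.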

Read-out in test [14]: cysteine-aspartic acid protease (CASP8), CASP8 (gene 841)
Description: LTEA_HepaRG_CASP8: Life Technologies and Expression Analysis (LTEA) Assay for cysteine-aspartic acid protease (CASP8) using HepaRG (AID 2283480). The method in brief:
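qRT-PCR readout of CASP8 mRNA, normalized to three housekeeping genes, after 48 h chemical exposure of HepaRG cells; 8-point half-log series, top 100 uM, 0.5% DMSO vehicle. Bidirectional curve fitting against DMSO baseline.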

The source made the active and inactive calls. Rule for the calls: active = hit-call score of the fitted dose curve at least 0.9, where 1 is the maximum; inactive = score below 0.9.

Sequence of Caspase-3 (Homo sapiens) (P42574 whole entry, looked up): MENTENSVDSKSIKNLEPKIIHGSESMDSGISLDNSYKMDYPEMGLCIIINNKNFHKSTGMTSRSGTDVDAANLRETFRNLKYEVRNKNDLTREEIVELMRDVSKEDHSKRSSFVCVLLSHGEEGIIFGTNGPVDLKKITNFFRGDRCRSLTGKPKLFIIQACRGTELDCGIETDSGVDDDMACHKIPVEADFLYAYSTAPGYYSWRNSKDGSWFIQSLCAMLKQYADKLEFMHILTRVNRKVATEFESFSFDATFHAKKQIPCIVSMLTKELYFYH
Sequence of Cytochrome P450 3A4 (Homo sapiens) (P08684 whole entry, looked up): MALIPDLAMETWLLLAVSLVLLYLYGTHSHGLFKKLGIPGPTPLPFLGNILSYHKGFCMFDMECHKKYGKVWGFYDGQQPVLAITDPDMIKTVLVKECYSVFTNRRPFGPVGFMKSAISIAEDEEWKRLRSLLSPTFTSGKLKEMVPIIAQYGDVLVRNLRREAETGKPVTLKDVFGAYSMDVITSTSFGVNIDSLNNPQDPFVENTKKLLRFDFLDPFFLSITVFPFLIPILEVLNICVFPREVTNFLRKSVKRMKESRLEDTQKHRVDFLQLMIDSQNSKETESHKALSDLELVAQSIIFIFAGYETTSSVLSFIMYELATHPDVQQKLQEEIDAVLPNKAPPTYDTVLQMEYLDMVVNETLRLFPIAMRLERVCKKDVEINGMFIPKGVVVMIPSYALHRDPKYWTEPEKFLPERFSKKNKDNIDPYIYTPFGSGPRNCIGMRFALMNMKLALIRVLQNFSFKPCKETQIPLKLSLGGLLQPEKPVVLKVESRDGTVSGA
Sequence of Apoptosis regulator Bcl-2 (Homo sapiens) (P10415 whole entry, looked up): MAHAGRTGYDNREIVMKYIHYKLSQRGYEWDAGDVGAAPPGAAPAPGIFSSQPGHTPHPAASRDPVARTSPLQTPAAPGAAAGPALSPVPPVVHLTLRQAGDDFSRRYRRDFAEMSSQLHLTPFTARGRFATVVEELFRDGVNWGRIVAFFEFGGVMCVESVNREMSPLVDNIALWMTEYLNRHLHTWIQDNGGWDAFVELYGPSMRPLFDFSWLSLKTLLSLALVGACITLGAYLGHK
Sequence of Cytochrome P450 2C19 (Homo sapiens) (P33261 whole entry, looked up): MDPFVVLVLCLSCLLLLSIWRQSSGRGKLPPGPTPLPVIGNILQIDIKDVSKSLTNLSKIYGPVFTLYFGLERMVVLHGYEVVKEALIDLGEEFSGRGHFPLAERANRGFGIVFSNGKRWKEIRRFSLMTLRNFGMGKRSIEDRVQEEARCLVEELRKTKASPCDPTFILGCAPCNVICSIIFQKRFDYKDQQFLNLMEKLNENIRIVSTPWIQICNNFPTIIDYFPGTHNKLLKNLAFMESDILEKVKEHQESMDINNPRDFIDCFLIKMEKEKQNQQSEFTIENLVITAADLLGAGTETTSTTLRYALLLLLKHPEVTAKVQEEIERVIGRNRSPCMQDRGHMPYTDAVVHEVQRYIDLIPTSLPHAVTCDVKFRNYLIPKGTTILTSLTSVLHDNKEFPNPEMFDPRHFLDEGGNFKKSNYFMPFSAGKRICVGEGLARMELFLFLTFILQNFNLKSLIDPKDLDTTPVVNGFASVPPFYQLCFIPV

On to `O=C(N[C@@H](Cc1ccccc1)[C@@H](O)C(=O)N1C[C@@H](O)[C@@H](O)C1)c1cc2cc(Cl)ccc2[nH]1`, for which the outcome (in test [1]; in test [2]; in test [3]; in [4]; with BCL2L11 (gene 10018); in test [5]) was inactive. The compound was classed as inactive (in test [6]; in [7]; with Caspase-3 (Homo sapiens); in test [8]; in the test with CYP2C8 (gene 1558); with CYP2E1 (gene 1571)). Further, the result in test [12] was inactive. Besides, the AC50 – broadly, the concentration at which the activity in the assay is half-maximal – in test [9] is 74.1 µM (active); in test [10], 11.9 µM (active); in test [11] it was 4.24 µM (active); in the test with CYP4A11 (gene 1579) it was 89.9 µM (active); in [13], 73.1 µM (active).

On to `FC(F)(F)C(F)(F)C(F)(F)C(F)(F)C(F)(F)C(F)(F)CCI`, for which the compound was called inactive (in [1]; in [2]; in test [3]; in test [4]; in the test with BCL2L11 (gene 10018); in [5]). The call (in [6]; in test [7]; with Caspase-3 (Homo sapiens); in test [8]; in test [9]; in test [10]) was inactive. Further, the compound was classed as inactive (in test [11]; in the test with CYP2C8 (gene 1558); in the test with CYP2E1 (gene 1571); with CYP4A11 (gene 1579); in test [12]; in [13]).

`CCCCCCCC=O`: the result (in [1]; in test [2]; in [3]; in [4]; with BCL2L11 (gene 10018); in test [5]) was inactive. In addition, the result (in test [6]; in [7]; in the test with Caspase-3 (Homo sapiens); in test [8]; in test [11]; with CYP2C8 (gene 1558)) was inactive. For the same compound, the result (with CYP2C9 (gene 1559); in the test with CYP2E1 (gene 1571); in the test with CYP4A11 (gene 1579); in test [12]) was inactive. In addition, the AC50 in [9] is 50 µM (active); in [13] it was 9.92 µM (active).

Consider `CCCc1cc(=O)[nH]c(=S)[nH]1`, for which the outcome in [1], in test [2], in test [3], in [4], in test [5] and in test [6] was inactive. Also, the outcome (in test [7]; with Caspase-3 (Homo sapiens); in test [8]; in [14]; in [10]; in test [11]) was inactive. Moreover, the compound was classed as inactive (with CYP2C8 (gene 1558); with CYP2E1 (gene 1571); in the test with CYP4A11 (gene 1579); in [12]; in [13]). The AC50 in test [9] is 23.7 µM (active).
